GRK2 inh = inhibitors of human GRK2 displacing RNA aptamer. P25098. bead flow cytometry, FAM-aptamer displacement from GRK2. inhibition of aptamer binding, % at 10 µM. hit rate 0.59% among 330,000. AID 488847;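 active = inhibition of aptamer binding above 40%, roughly 3 SD of noise, on plates passing a quality check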;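 note: median bead fluorescence of bound FAM aptamer so fluorescent compounds give negative values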
Target sequence (P25098 whole entry, looked up): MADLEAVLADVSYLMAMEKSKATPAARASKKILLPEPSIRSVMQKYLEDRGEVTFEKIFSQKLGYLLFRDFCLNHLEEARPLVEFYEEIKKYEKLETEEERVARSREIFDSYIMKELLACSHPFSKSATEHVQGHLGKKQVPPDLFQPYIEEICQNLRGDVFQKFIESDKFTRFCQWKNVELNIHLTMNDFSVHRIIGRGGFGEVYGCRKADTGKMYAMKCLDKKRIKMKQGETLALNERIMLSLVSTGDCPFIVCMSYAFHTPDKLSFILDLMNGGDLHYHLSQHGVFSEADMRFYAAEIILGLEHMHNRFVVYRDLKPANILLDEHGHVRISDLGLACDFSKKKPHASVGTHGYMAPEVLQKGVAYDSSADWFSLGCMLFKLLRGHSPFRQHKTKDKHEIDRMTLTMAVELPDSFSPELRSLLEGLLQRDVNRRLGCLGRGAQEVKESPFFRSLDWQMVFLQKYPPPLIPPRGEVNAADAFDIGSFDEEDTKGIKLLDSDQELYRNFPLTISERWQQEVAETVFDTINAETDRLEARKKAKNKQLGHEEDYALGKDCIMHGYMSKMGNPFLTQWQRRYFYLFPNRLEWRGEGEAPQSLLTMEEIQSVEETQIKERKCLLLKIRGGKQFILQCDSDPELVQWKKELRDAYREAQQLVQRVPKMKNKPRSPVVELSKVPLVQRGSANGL
NOD2-RIPK2 inh = NOD2-RIPK2 protein interaction inhibition; hit rate 0.38% among 360,000; inhibition, % at 4.98 µM; CHO BLA complementation NOD2-RIPK2, CCF4 ratio; AID 624267; in the data active = inhibition above about 21%;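 note: 0% = vehicle only and 100% = reference blocker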
TLR9-MyD88 block = blocks human TLR9 binding to MyD88; hit rate 0.21% among 340,000; CHO BLA complementation TLR9-MyD88, CCF4 FRET ratio; inhibition, % at 4.98 µM; AID 504734;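 active = inhibition above the mean over all tested compounds plus 3 SD, cut at about 21% in these data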;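 note: 0% = DMSO only wells and 100% = clavulanate BLA inhibitor control wells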
TLR4 MyD88 comp = TLR4-MyD88 interaction inhibition in cells; O00206+Q99836; HeLa CL3-4 TLR4/MyD88 BLA complementation, FRET ratio; inhibition, % at 8.4 µM; hit rate 0.18% among 200,000; AID 861; in the data active = inhibition above about 25%;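 note: 0% = vehicle and 100% = reference inhibitor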
ANO1 block = blocks the mouse calcium-activated chloride channel TMEM16A; hit rate 1.2% among 310,000; normalized B-score (activity score, 25-100; higher = stronger inhibition) at 10 µM; HEK293 TMEM16A/YFP iodide influx fluorescence, ionomycin;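 active = ratio plate-corrected score three or more library SD toward inhibition, starting fluorescence score within five deviations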;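 note: score derived from kinetic fluorescence span divided by baseline fluorescence per well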
ANO1 activ = activators or potentiators of mouse TMEM16A chloride channel | Q8BHY3 | HEK293 TMEM16A/YFP-H148Q/I152L, iodide quench fluorescence; hits give low values | B-score at 10 µM | hit rate 0.3% among 340,000 | AID 623877;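 active = fluorescence-ratio B-score plate-corrected deviation score at least 3 library SD below zero, with starting fluorescence score within 5 deviations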;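 note: channel opened by trigger with iodide after compound preincubation; score built on the fluorescence ratio of max minus min over baseline; more negative score means more quench and so TMEM16A activation or potentiation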
GRK2 inh confirm = human GRK2 inhibition confirmation, cherry pick 1; shares compounds with GRK2 inh; bead-bound GRK2, FAM-aptamer displacement, flow cytometry; aptamer displacement, % at 10 µM; hit rate 4% among 2,000;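 active = aptamer displacement above 40%, near three times the noise of non-fluorescent compounds, on plates passing quality checks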;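 note: negative values mostly reflect intrinsic compound fluorescence rather than true enhancement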
Aptamer quench SP = counter-screen for GRK2 aptamer inhibitors: fluorescent aptamer quenchers. shares compounds with GRK2 inh. Carboxyfluorescein RNA aptamer on beads, flow cytometry quenching; hits give low values. fluorescence response (% of DMSO), % at 10 µM. 2,000 tested, under 10 active. AID 504580;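 active = compounds that quench the bead-bound fluorescent RNA probe, cutting fluorescence to under half of the solvent control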;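 note: counterscreen run without GRK2 so only probe quenching by compound is measured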
GRK2 CP2 = human GRK2 inhibition confirmation, cherry pick 2; shares compounds with GRK2 inh; bead-bound GRK2, FAM-aptamer displacement, flow cytometry; inhibition of aptamer binding, % at 10 µM; 360 tested, under 10 active; AID 504782;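 active = inhibition of aptamer binding above 40%, about triple the noise seen with nonglowing compounds, on plates passing quality control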;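 note: negative values mostly come from compounds that fluoresce themselves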
FAM quench SP = aptamer fluorescence quenching in GRK2 counter-screen. shares compounds with GRK2 inh. carboxyfluorescein RNA aptamer beads, flow cytometry quenching; hits give low values. fluorescence response vs DMSO, % at 10 µM. 360 tested, under 10 active;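 active = response vs DMSO under 50%, meaning signal dropped by over half, treated as fluorescence quencher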;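 note: labelled aptamer on streptavidin beads without GRK2 as a quench counter-screen; 100% = bead fluorescence of DMSO wells and lower means quenching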
* hit, by the source's call. A selection: hits, their analogues and other compounds. The true share with any hit is near 2.2%.

`COc1ccc(CN2C[C@@H](CO)O[C@@H](n3cnc4c(N5CCOCC5)ncnc43)C2)cc1` gave NOD2-RIPK2 inh 1.6.
Screening O=C(NCC1CCCO1)c1cn(Cc2ccccc2)nc1-c1ccc(Cl)cc1 (stereo unspecified) returned GRK2 inh 45.0*, NOD2-RIPK2 inh 8.9, TLR9-MyD88 block -16.9, ANO1 activ inactive, GRK2 inh confirm 1.1 and Aptamer quench SP 98.2.
Screening CN(CC(=O)Nc1ccccc1-c1ccccc1)Cc1ccccc1Cl returned GRK2 inh 0.0, NOD2-RIPK2 inh 11.2, TLR9-MyD88 block -5.0, TLR4 MyD88 comp -1.3, ANO1 block inactive and ANO1 activ inactive.
O=C(Cn1c(NCCO)nc2ccccc21)NCCc1ccccc1 was read as GRK2 inh 2.0, NOD2-RIPK2 inh -1.6, TLR9-MyD88 block 0.2, TLR4 MyD88 comp -18.8, ANO1 block inactive and ANO1 activ inactive.
Screening O=C(Nc1ccccc1C(=O)N1CCOCC1)c1ccc(Br)cc1 returned GRK2 inh 100.0*, NOD2-RIPK2 inh -8.3, TLR9-MyD88 block 4.3, ANO1 block inactive, ANO1 activ inactive, GRK2 CP2 -14.0 and FAM quench SP 98.0.
Screening COc1ccc(S(=O)(=O)N2CCCCC2)cc1NC(=O)c1ccc(N2CCCC2=O)cc1 returned GRK2 inh 79.0*, NOD2-RIPK2 inh -12.6, TLR9-MyD88 block -5.5, ANO1 activ inactive, GRK2 inh confirm 1.2 and Aptamer quench SP 101.0.
`Nc1c(C(=O)OCC2CCCO2)c2nc3ccccc3nc2n1C1CCCC1` (stereo unspecified) gave GRK2 inh 2.0, NOD2-RIPK2 inh 4.1, TLR9-MyD88 block 2.0, TLR4 MyD88 comp 4.0, ANO1 block inactive and ANO1 activ inactive.
For O=C(Nc1ccc2c(c1)OCCO2)c1ccc(Br)s1 the results were GRK2 inh 0.0, NOD2-RIPK2 inh -13.7, TLR9-MyD88 block -0.5, TLR4 MyD88 comp -2.5, ANO1 block inactive, ANO1 activ inactive, GRK2 inh confirm 3.1 and Aptamer quench SP 102.1.
`CCN(CC)C(=O)c1ccccc1NS(=O)(=O)c1ccc(OC)c(C(=O)N2CCOCC2)c1` gave GRK2 inh 61.0*, NOD2-RIPK2 inh 0.1, TLR9-MyD88 block -8.2, ANO1 block inactive, ANO1 activ inactive, GRK2 inh confirm -1.5 and Aptamer quench SP 99.6.
`Cc1cc2c(cc1C)-n1nnnc1C(N(Cc1ccccc1)Cc1ccccc1)C(=O)N2` (stereo unspecified) gave NOD2-RIPK2 inh 4.9.
`CCc1c(O)nc(SCC(=O)NCc2ccco2)[nH]c1=O` gave GRK2 inh 11.0, NOD2-RIPK2 inh -1.0, TLR9-MyD88 block 1.3, TLR4 MyD88 comp -0.3, ANO1 block inactive, ANO1 activ inactive, GRK2 CP2 0.8 and FAM quench SP 107.0.
Screening CC(=O)N1CC(C)Oc2ccc(S(=O)(=O)NC(CC(=O)O)c3cc(C)ccc3C)cc21 (stereo unspecified) returned GRK2 inh 1.0, NOD2-RIPK2 inh -6.2, TLR9-MyD88 block 7.8, ANO1 block inactive and ANO1 activ inactive.
`COc1ccc(CC(=O)Nc2ccc(-c3nc4cc(C)ccc4o3)c(O)c2)cc1OC` gave GRK2 inh 71.0*, NOD2-RIPK2 inh 6.0, TLR9-MyD88 block 5.7, TLR4 MyD88 comp 7.3, ANO1 block inactive, ANO1 activ inactive, GRK2 inh confirm -20.8 and Aptamer quench SP 108.6.
`COc1ccc(Cc2nnc(SCC(=O)Nc3ccccc3C)n(N)c2=O)cc1` gave GRK2 inh 100.0*, NOD2-RIPK2 inh -12.0, TLR9-MyD88 block -0.3, ANO1 block inactive, ANO1 activ inactive, GRK2 inh confirm -4.3 and Aptamer quench SP 95.7.
`O=C(N/N=C/c1ccco1)c1cccc(N2Cc3ccccc3C2)c1` gave GRK2 inh 2.0, NOD2-RIPK2 inh 1.2, TLR9-MyD88 block 6.0, TLR4 MyD88 comp -11.7, ANO1 block inactive and ANO1 activ inactive.
`Cc1cnc(NC(=O)Cc2c[nH]c3ccccc23)s1` gave GRK2 inh 51.0*, NOD2-RIPK2 inh -4.5, TLR9-MyD88 block -3.1, TLR4 MyD88 comp -14.8, ANO1 block inactive, ANO1 activ inactive, GRK2 inh confirm -0.6 and Aptamer quench SP 99.2.
`O=c1oc2cc(O)ccc2cc1S(=O)(=O)c1ccccc1` gave GRK2 inh 2.0, NOD2-RIPK2 inh -40.2, TLR9-MyD88 block -111.6, ANO1 block inactive and ANO1 activ inactive.
Screening Cn1nc(C(F)(F)F)c(/C=N/OC(=O)c2ccccc2)c1Cl returned GRK2 inh 8.0, NOD2-RIPK2 inh -3.9, TLR9-MyD88 block 13.0, TLR4 MyD88 comp -2.0, ANO1 block inactive and ANO1 activ inactive.
Cc1ccc(C)c(CC(=O)N2CCCCC2c2cc(C(=O)Nc3cccc(C#N)c3)no2)c1 (stereo unspecified) was read as NOD2-RIPK2 inh 12.5.
For CN(CCOc1ccccc1)C(=O)C1CCC(=O)N(CCc2ccc(Cl)cc2)C1 (stereo unspecified) the results were GRK2 inh 0.0, NOD2-RIPK2 inh 2.1, TLR9-MyD88 block -4.5, ANO1 block inactive, ANO1 activ inactive, GRK2 inh confirm -0.3 and Aptamer quench SP 95.7.
Screening COC(=O)/C=C1\N/C(=N/c2nc(C)c3cc(OC)ccc3n2)NC1=O returned GRK2 inh 55.0*, NOD2-RIPK2 inh 4.6, TLR9-MyD88 block -1.4, ANO1 block inactive, ANO1 activ inactive, GRK2 inh confirm 12.2 and Aptamer quench SP 97.0.
`O=C(NNc1ccccc1C(F)(F)F)c1sccc1Br` gave GRK2 inh 99.0*, NOD2-RIPK2 inh -0.3, TLR9-MyD88 block -3.8, ANO1 block inactive, ANO1 activ inactive, GRK2 inh confirm 0.8 and Aptamer quench SP 94.6.
`CCC1CCCCN1CCCNC(=O)C1CCN(S(=O)(=O)N2CCCCC2)CC1` (stereo unspecified) gave GRK2 inh 15.0, NOD2-RIPK2 inh -5.2, TLR9-MyD88 block 2.0, TLR4 MyD88 comp -19.0, ANO1 block inactive, ANO1 activ inactive, GRK2 inh confirm -41.2 and Aptamer quench SP 111.8.

Compound activity: PubChem, several laboratories
